Measured values taken from the supplement of paper PMC10981050.
Values joined by “and” are separate entries in the source; they are usually repeats but may differ in a detail not shown here. Identical values can stand only once. Counter-ions that a name gives are not always drawn.

Key:
Experiment in all cases: cell viability relative to vehicle control; higher = less cytotoxic
Details in all cases: 10 µM
K562 = tested on: K562
Summary of the method: (§1)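 CRISPR-edited SRSF2 P95 mutant and isogenic wild-type clones of four leukaemia lines were screened against Selleck bioactive, kinase and epigenetic probe libraries, with identity-inconsistent compounds removed. Compounds were acoustically dispensed into 384-well plates at a single 10 µM dose, with 2000 cells in 50 µL medium per well. After 48 h, supernatant was removed and CellTiter-Glo luminescence was read. Viability was expressed as percent of the on-plate DMSO vehicle control, analysed in Genedata Screener.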

MARIMO = tested on: MARIMO
Summary of the method: as §1

MOLM14 = tested on: MOLM14
Summary of the method: as §1

OCI-AML2 = tested on: OCI-AML2
Summary of the method: as §1

Structure (SMILES) | cell viability (K562; SRSF2 genotype: SRSF2 P95H/wt) | cell viability (K562; SRSF2 genotype: SRSF2 wt/wt) [%] | cell viability (MARIMO; SRSF2 genotype: SRSF2 P95H/wt) [%] | cell viability (MARIMO; SRSF2 genotype: SRSF2 wt/wt) [%] | cell viability (MOLM14; SRSF2 genotype: SRSF2 P95H/wt) [%] | cell viability (MOLM14; SRSF2 genotype: SRSF2 wt/wt) [%] | cell viability (OCI-AML2; SRSF2 genotype: P95H/wt) [%] | cell viability (OCI-AML2; SRSF2 genotype: wt/wt) [%]
C=C1CC[C@H]2O[C@]2(C)CC[C@@H]2[C@@H]1CC2(C)C [Caryophyllene oxide] | 100% and 97% | 105 | 102 | 105 | 103 | 107 | 112 | 98
C[C@H]1O[C@@H](O[C@H]2CC[C@@]3(C)[C@@H](CC[C@]4(C)[C@@H]3C=C[C@]35OC[C@@]6(CCC(C)(C)C[C@H]63)[C@H](O)C[C@]54C)[C@]2(C)CO)[C@H](O)[C@@H](O[C@@H]2O[C@H](CO)[C@@H](O)[C@H](O)[C@H]2O)[C@H]1O [Saikosaponin D] | 6.69% and 0.65% | 0.4 | 14 | 3.54 | 0.86 | 0.86 | 10.2 | 12.9
CC=C1C(=O)C[C@H]2[C@@H]3CCC4=CC(=O)CC[C@]4(C)[C@H]3CC[C@]12C [Guggulsterone E&Z] | 76% and 84.7% | 79.3 | 61.7 | 72.3 | 80.4 | 89.3 | 71.8 | 76.7
CC(=O)Oc1cc2c(s1)CCN(C(C(=O)C1CC1)c1ccccc1F)C2 (stereo unspecified) [Prasugrel (Effient)] | 26.1% and 36.8% | 32.7 | 9.74 | 14.8 | 23.1 | 6.67 | 20.9 | 23.1
CC(C)=CCOc1ccc(/C=C/C(=O)c2ccc(OCC=C(C)C)cc2OCC(=O)O)cc1 [Sofalcone] | 100% and 101% | 107 | 105 | 101 | 84.9 | 94.5 | 106 | 118
COCC1=C(C(=O)OC(C)OC(=O)OC(C)C)N2C(=O)[C@@H](NC(=O)/C(=N\OC)c3csc(N)n3)[C@H]2SC1 (stereo partly specified) [Cefpodoxime proxetil] | 103% and 105% | 92.6 | 91.9 | 100 | 90.4 | 95.7 | 90.3 | 94.9
Cc1ccc(Nc2nccc(N(C)c3ccc4c(C)n(C)nc4c3)n2)cc1S(N)(=O)=O [Pazopanib HCl] | 49.1% and 57.7% | 51 | 54.5 | 46.3 | 36.4 | 39.8 | 28.3 | 33.9
O=c1ccc2ccc(O)c(O)c2o1 [Daphnetin] | 79.5% and 82.3% | 83.5 | 75.2 | 89 | 84.4 | 93.2 | 81.4 | 86.2
Oc1ccc(Nc2nc(-c3ccc(Cl)cc3)cs2)cc1 | 49.4% and 65.5% | 66.4 | 38.8 | 36.5 | 40.9 | 39.6 | 42.1 | 42.1
Cc1nc(C(=O)NCC(=O)O)c(O)c2ccc(Oc3ccccc3)cc12 [Roxadustat (FG-4592)] | 89.4% and 79.4% | 85.7 | 79.1 | 82.7 | 88.5 | 84.3 | 83.9 | 87.5
COc1cc(CO)ccc1O [Vanillyl Alcohol] | 97.3% and 89.7% | 88.8 | 94.9 | 100 | 92.1 | 95.9 | 92.4 | 91.7
Cn1cc(-c2ccc3c(c2)CCN3C(=O)Cc2cccc(C(F)(F)F)c2)c2c(N)ncnc21 | 37.6% and 52.8% | 39.2 | 60.5 | 62.1 | 16.1 | 16 | 26.3 | 28.8
Cn1cnc2c(F)c(Nc3ccc(Br)cc3F)c(C(=O)NOCCO)cc21 | 84.2% and 92.4% | 79.5 | 41 | 38.6 | 45.8 | 28.9 | 39.5 | 42.5
Cc1ncc([N+](=O)[O-])n1CC(C)O (stereo unspecified) [Secnidazole (Flagentyl)] | 100% and 109% | 106 | 100 | 105 | 104 | 108 | 114 | 93.1
C=CC(=O)Nc1cccc(Nc2nc(Nc3ccc(N4CCN(C(C)=O)CC4)cc3OC)ncc2C(F)(F)F)c1 [Rociletinib (CO-1686, AVL-301)] | 54.5% and 77.9% | 68.3 | 34.9 | 29.4 | 6.76 | 11.9 | 10.2 | 19
CCOC(=O)C1OC1C(=O)NC(CC(C)C)C(=O)NCCC(C)C (stereo unspecified) | 103% | 97.2 | 96.3 | 101 | 88.7 | 101 | 98.5 | 104
CN(C)C(=O)Nc1cccc(-c2ccc(N(C)C)cc2)c1 [Atglistatin] | 90.1% and 82.6% | 91.3 | 91.4 | 99.9 | 96.8 | 92.4 | 92.7 | 89.2
CSCC1CN(/N=C/c2ccc([N+](=O)[O-])o2)C(=O)O1 (stereo unspecified) [Nifuratel] | 85.1% and 77.7% | 78.8 | 78.3 | 82.2 | 77 | 80.1 | 79.1 | 87.3
Cc1ccccc1C(=O)Nc1ccc(C(=O)N2CCCC(N(C)C)c3ccccc32)cc1 (stereo unspecified) [Mozavaptan] | 93.3% and 90.1% | 85 | 88.9 | 93.2 | 97.1 | 102 | 95.5 | 97.1
CC(=O)OCC(CCn1cnc2cnc(N)nc21)COC(C)=O [Famciclovir (Famvir)] | 103% and 95.1% | 90.8 | 99.7 | 104 | 99.3 | 97.5 | 94.7 | 98
N=C(N)c1ccc(OCCCCCOc2ccc(C(=N)N)cc2)cc1 [Pentamidine isethionate] | 53.9% and 50% | 55.9 | 63.3 | 62.8 | 72 | 70.5 | 65.5 | 57.8

Structure (SMILES) | cell viability (K562; SRSF2 genotype: SRSF2 P95H/wt) | cell viability (K562; SRSF2 genotype: SRSF2 wt/wt) [%] | cell viability (MARIMO; SRSF2 genotype: SRSF2 P95H/wt) [%] | cell viability (MARIMO; SRSF2 genotype: SRSF2 wt/wt) [%] | cell viability (MOLM14; SRSF2 genotype: SRSF2 P95H/wt) [%] | cell viability (MOLM14; SRSF2 genotype: SRSF2 wt/wt) [%] | cell viability (OCI-AML2; SRSF2 genotype: P95H/wt) [%] | cell viability (OCI-AML2; SRSF2 genotype: wt/wt) [%]
C[C@@H]1O[C@@H](O[C@@H]2[C@@H](O)[C@H](OCCc3ccc(O)c(O)c3)O[C@H](COC(=O)/C=C/c3ccc(O)c(O)c3)[C@H]2O)[C@H](O)[C@H](O)[C@H]1O [Isoacteoside] | 101% and 104% | 91.6 | 99 | 103 | 94.9 | 101 | 100 | 106
COc1cc2nccc(Oc3ccc(NC(=O)c4cn(C(C)C)c(=O)n(-c5ccc(F)cc5)c4=O)cc3F)c2cc1OC | 30.1% and 27.1% | 48.2 | 102 | 102 | 27.7 | 43.7 | 70.4 | 80.4
CN1CCN(c2ccc(Nc3ncc4cc(C#N)c(=O)n(C5CCCC5)c4n3)cc2)CC1 | 79.5% and 104% | 87.8 | 60.4 | 58.4 | 17.9 | 16.4 | 21.4 | 29.1
CCOC(=O)N[C@@H]1CC[C@@H]2[C@@H](C1)C[C@H]1C(=O)O[C@H](C)[C@H]1[C@H]2/C=C/c1ccc(-c2cccc(F)c2)cn1 | 80.4% and 87% | 80.8 | 83.3 | 82.5 | 81.6 | 83.6 | 65.1 | 64.7
NCCOCCOCCNC(=O)Cc1ccc(Nc2nc(NCc3ccc(F)cc3)nc(NCC3CCCCC3)n2)cc1 [AP-III-a4 (ENOblock)] | 81.5% and 90.7% | 87.5 | 94.3 | 97.1 | 16 | 14 | 75.2 | 79.6
CN(C)CC/C=C1/c2ccccc2COc2ccc(CC(=O)O)cc21 [Olopatadine hydrochloride (Opatanol)] | 105% and 106% | 102 | 101 | 114 | 107 | 104 | 95.4 | 105
C[C@H](CCC(=O)NCC(=O)O)[C@H]1CC[C@H]2[C@@H]3[C@H](O)C[C@@H]4C[C@H](O)CC[C@]4(C)[C@H]3C[C@H](O)[C@]12C [Glycocholic acid] | 107% and 108% | 109 | 106 | 102 | 100 | 109 | 117 | 98
CS(=O)(=O)CCNCc1ccc(-c2ccc3ncnc(Nc4ccc(OCc5cccc(F)c5)c(Cl)c4)c3c2)o1 [Lapatinib] | 40.9% and 35.3% | 35.8 | 83.2 | 77.6 | 75.4 | 75.6 | 22.2 | 45.5
O=C(c1ccc(OCCCc2c[nH]cn2)cc1)C1CC1 [Ciproxifan Maleate] | 89.3% and 91.3% | 87.7 | 85.2 | 90.4 | 95.9 | 93.9 | 71.8 | 83.4
Cc1ccc([N+](=O)[O-])cc1S(=O)(=O)N(C)/N=C/c1cnc2ccc(Br)cn12 | 28.6% and 22.3% | 21 | 7.47 | 3.68 | 0.68 | 0.5 | 1.7 | 17.4
CCN1CCN(c2cc3c(cc2F)c(=O)c(C(=O)O)cn3C2CC2)CC1 [Enrofloxacin] | 98.9% and 111% | 99.2 | 108 | 111 | 103 | 111 | 109 | 109
c1ccc(-c2nn3c(c2-c2ccnc4cc(OCCN5CCOCC5)ccc24)CCC3)nc1 | 104% and 111% | 97.1 | 106 | 120 | 105 | 110 | 108 | 117
CNC(=O)c1cc(COc2nnc(Nc3ccc(Cl)cc3)c3ccoc23)ccn1 [Telatinib (BAY 57-9352)] | 94.6% and 90.8% | 98.7 | 106 | 106 | 108 | 97.3 | 90.6 | 99.5
CC(C)C[C@H](NP(=O)(O)O[C@@H]1O[C@@H](C)[C@H](O)[C@@H](O)[C@H]1O)C(=O)N[C@@H](Cc1c[nH]c2ccccc12)C(=O)O [Phosphoramidon Disodium Salt] | 104% and 101% | 92.3 | 101 | 106 | 95.5 | 104 | 98.6 | 96.9
COc1cc(N2CCC(N(C)C)CC2)ccc1Nc1ncc(Cl)c(Nc2ccccc2P(C)(C)=O)n1 | 41.2% and 62.9% | 34.2 | 34 | 27.2 | 1.15 | 3.56 | 4.59 | 12.3
O=C(O)c1cc(=O)[nH]c(=O)[nH]1 [Orotic acid (6-Carboxyuracil)] | 104% and 95.1% | 96.6 | 91.1 | 101 | 95.3 | 95.2 | 95.2 | 96.5
Cc1n[nH]c2ncc(C(=O)N3CCC[C@H]3c3ccc(Cl)cc3)cc12 | 101% and 98.5% | 99.8 | 101 | 128 | 88.8 | 105 | 91.4 | 92.8
O=c1cc(-c2ccc(O)cc2)oc2cc(O)cc(O)c12 [Apigenin] | 102% and 96.4% | 96 | 85.9 | 99.8 | 55.4 | 57.5 | 67.9 | 63.6
CC(=O)O/N=C1/C(c2c(O)[nH]c3cc(Br)ccc23)=Nc2ccccc21 [BIO-acetoxime] | 32.5% and 23.4% | 25.4 | 82.2 | 88.4 | 33.1 | 24.4 | 73.2 | 76.2
Cn1ccnc1S [Methimazole (Tapazole, Northyx)] | 101% and 94.7% | 95.5 | 99.3 | 99.8 | 97.7 | 97.6 | 93.2 | 100
CCS(=O)(=O)N1CCC([C@@H](C)n2c(C)c(C(=O)NCc3c(OC)cc(C)[nH]c3=O)c3ccccc32)CC1 | 100% and 98.2% | 95.7 | 99.8 | 111 | 100 | 99 | 107 | 109
